Test results from PubChem BioAssay (Tox21).
Where “and” joins values, the source holds several entries; their conditions need not be identical. Equal entries are not always repeated. Results filed as inconclusive are left out. Where a call stands in place of a potency, no number is given. Calls of active or inactive are those of the source. Unless noted, calls come from the whole dose curve; as a rule, active = well fitted curve in the direction sought with a large enough effect in the repeat runs; inconclusive = weak or mixed curves; inactive = no such curve, though single readings can be large; an effect the other way counts as inactive or inconclusive.

Tests used:
[1] = qHTS assay to identify small molecule agonists of the estrogen receptor alpha (ER-alpha) signaling pathway in the presence of an antagonist - cell viability counter screen (AID 1259386);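 note: cells exposed to compounds for 22 h at 37 °C before the viability read; nearly all actives have a fitted effect of over 30% in size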; note: potency is the fitted concentration of half-maximal effect
Outline: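 Fluorescent CellTiter-Fluor viability signal from VM7Luc4E2 cells, with the reagent added during the final hour of a 22hr compound exposure at 37C in the presence of 10.0nM ICI-182,780.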

[2] = molecular target: Progesterone receptor (Homo sapiens) (UniProt P06401); assay: qHTS assay to identify small molecule agonists of the progesterone receptor (PR) signaling pathway (AID 1346784; calls by dose curve; note: nearly all actives have a fitted effect of over 30% in size)
Chain of Progesterone receptor (Homo sapiens) (P06401 whole entry, looked up): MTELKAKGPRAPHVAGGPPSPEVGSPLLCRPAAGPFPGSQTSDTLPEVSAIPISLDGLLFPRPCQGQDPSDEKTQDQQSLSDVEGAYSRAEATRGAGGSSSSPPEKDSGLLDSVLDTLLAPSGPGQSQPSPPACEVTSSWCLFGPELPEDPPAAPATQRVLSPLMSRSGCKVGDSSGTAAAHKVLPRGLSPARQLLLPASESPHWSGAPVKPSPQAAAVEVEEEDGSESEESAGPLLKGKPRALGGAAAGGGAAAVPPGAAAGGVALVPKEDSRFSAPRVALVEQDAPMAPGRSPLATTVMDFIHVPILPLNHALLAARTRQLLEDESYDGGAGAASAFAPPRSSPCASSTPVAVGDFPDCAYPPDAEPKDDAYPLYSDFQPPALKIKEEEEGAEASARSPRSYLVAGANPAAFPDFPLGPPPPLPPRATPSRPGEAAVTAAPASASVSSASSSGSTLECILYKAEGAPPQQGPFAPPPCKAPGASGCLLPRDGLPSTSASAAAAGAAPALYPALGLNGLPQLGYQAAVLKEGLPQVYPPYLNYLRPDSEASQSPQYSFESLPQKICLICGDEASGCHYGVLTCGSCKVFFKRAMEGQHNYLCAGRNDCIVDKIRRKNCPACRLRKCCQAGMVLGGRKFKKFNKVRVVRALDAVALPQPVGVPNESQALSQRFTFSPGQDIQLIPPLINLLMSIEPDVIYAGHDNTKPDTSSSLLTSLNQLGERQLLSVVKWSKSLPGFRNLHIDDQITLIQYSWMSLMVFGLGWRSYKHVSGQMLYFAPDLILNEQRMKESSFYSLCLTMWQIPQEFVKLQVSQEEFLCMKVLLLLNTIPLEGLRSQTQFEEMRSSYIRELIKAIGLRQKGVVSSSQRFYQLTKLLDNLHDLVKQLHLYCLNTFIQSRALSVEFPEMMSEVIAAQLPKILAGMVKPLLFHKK
Outline: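 Using charcoal-stripped serum (2%) to limit endogenous steroids, PR-UAS-bla HEK 293T cells received compounds for 16 hr at 37C after 6 hr plating; beta-lactamase FRET fluorescence was recorded following 2 hr substrate loading at room temperature.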

[3] = molecular target: Progesterone receptor (Homo sapiens) (UniProt P06401); assay: qHTS assay to identify small molecule antagonists of the progesterone receptor (PR) signaling pathway (AID 1346795; active = well fitted inhibition curve with a large enough effect in the signal ratio in the repeat runs, not every such curve was filed as active; the % refers to the signal ratio; note: potency is the fitted concentration of half-maximal effect)
Outline: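 Inhibition of R5020-induced (1 nM final) beta-lactamase reporter signal in PR-UAS-bla HEK293T cells was scored by FRET fluorescence after overnight (16 hr) compound treatment.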

[4] = qHTS assay to identify small molecule antagonists of the progesterone receptor (PR) signaling pathway - cell viability counter screen (AID 1346798); note: series mostly up to about 92 µM; nearly all actives have a fitted effect of over 50% in size
Outline: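 ATP content as viability readout: CellTiter-Glo luminescence, 30 min room temperature, in PR-UAS-bla HEK293T cells after 16 hr compound/R5020 treatment at 37C and 5% CO2.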

[5] = qHTS assay to identify small molecule agonists of the progesterone receptor (PR) signaling pathway - cell viability counter screen (AID 1346799; calls by dose curve; note: nearly all actives have a fitted effect of over 45% in size)
Outline: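 Cytotoxicity in PR-bla HEK293T cells: 16 h compound, 37C; CellTiter-Glo added post-FRET read; luminescence after 30 min RT.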

[6] = qHTS assay to identify small molecule antagonists of the TGF-beta/Smad signaling pathway - cell viability counter screen (AID 1346824); note: nearly all actives have a fitted effect of over 50% in size
Outline: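 SBE-bla HEK 293T cells, incubated overnight, then compound plus 0.25 ng/mL TGF-beta1 (stock added) for 5 hr at 37 C. Viability was read in the same wells by CellTiter-Glo luminescence after 30 min at room temperature.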

[7] = qHTS assay to identify small molecule agonists of the TGF-beta/Smad signaling pathway - cell viability counter screen (AID 1346829); note: top concentration of the series differs between compounds; nearly all actives have a fitted effect of over 45% in size
Outline: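 Same-well cytotoxicity: CellTiter-Glo added after the 2 hr room-temperature beta-lactamase substrate step, luminescence measured 30 min later; cells had 5 hr of compound at 37 C.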

[8] = qHTS assay to identify small molecule agonists of the TGF-beta/Smad signaling pathway (AID 1346859; active = well fitted activation curve with a large enough effect in the signal ratio in the repeat runs, not every such curve was filed as active; the % refers to the signal ratio; note: series mostly up to about 77 µM)
Outline: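 Stable Smad binding element-beta-lactamase HEK 293T cells; 5 hr compound exposure at 37 C under 5% CO2; 2 hr room-temperature substrate step; fluorescence excited at 405 nm, collected at 460 nm and 530 nm.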

[9] = molecular target: Thyrotropin-releasing hormone receptor (Homo sapiens) (UniProt P34981); assay: qHTS assay to identify small molecule antagonists of the thyrotropin-releasing hormone receptor (TRHR) signaling pathway (AID 1346877; active = well fitted inhibition curve with a large enough effect in the repeat runs, not every such curve was filed as active; note: series mostly up to about 51 µM)
Chain of Thyrotropin-releasing hormone receptor (Homo sapiens) (P34981 whole entry, looked up): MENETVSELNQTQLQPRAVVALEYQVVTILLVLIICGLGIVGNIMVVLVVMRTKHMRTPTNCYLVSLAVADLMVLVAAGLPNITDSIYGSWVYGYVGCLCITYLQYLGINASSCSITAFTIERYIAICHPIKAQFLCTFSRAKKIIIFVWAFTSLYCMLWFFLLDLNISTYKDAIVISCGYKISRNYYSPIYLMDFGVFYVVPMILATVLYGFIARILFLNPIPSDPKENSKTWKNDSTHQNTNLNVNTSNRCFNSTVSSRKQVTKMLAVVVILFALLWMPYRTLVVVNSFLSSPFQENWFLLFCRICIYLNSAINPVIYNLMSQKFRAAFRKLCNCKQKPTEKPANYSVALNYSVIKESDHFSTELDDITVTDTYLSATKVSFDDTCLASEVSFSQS
Outline: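 In this cell-based calcium flux format, HEK293 cells expressing TRHR received test compound for 5 min before the agonist TRH (1 nM final). Dye loading lasted 2 h at 37 °C.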

[10] = molecular target: Thyrotropin receptor (Homo sapiens) (UniProt P16473); assay: qHTS assay to identify small molecule antagonists of the thyroid stimulating hormone receptor (TSHR) signaling pathway (AID 1259385; calls by dose curve; note: nearly all actives have a fitted effect of over 20% in size)
Chain of Thyrotropin receptor (Homo sapiens) (P16473 whole entry, looked up): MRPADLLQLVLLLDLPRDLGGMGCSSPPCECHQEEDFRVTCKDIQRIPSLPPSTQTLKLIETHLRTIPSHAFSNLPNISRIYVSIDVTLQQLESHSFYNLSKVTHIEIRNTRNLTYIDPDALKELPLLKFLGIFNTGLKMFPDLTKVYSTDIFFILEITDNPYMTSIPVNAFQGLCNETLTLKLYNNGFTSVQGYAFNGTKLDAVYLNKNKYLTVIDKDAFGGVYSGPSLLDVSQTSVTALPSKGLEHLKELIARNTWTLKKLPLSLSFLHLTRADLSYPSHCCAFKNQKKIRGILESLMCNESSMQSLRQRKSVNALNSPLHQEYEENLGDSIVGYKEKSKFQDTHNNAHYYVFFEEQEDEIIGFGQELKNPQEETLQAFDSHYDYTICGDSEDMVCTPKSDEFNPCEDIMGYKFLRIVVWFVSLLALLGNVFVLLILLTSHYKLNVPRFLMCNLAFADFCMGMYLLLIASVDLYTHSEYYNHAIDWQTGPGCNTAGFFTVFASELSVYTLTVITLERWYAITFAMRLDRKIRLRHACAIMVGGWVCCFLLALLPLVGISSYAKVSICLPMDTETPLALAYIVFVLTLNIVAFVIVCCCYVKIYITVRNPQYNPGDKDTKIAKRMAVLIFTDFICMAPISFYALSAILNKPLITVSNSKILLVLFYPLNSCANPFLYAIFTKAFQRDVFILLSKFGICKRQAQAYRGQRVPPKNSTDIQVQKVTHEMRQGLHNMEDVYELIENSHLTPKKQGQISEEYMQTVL
Outline: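 TSHR-HEK293 cells (800/well) plated 18 h, then compounds with Ro20-1724 and TSH at 1.5 ng/mL final, 30 min at room temperature. cAMP quantified by HTRF (cAMP-d2/anti-cAMP-cryptate, 1 h); 15 concentrations in triplicate.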

Compound	Potency [1]	Potency [2]	Potency [3]	Potency [4]	Potency [5]	Potency [6]	Potency [7]	outcome [8]	Potency [9]	outcome [10]
Nc1ccc(-c2ccc(N)c(N)c2)cc1N	54.3 µM (active)	inactive	48.4 µM (active) and 24.3 µM (active)	inactive	inactive	inactive	inactive	–	–	–
O=S(=O)(Oc1ccc(Cl)cc1)c1ccc(Cl)cc1	inactive	inactive	17.5 µM (active) and 17.2 µM (active)	inactive	inactive	inactive	inactive	inactive	inactive	–
CCCCCCOC(=O)c1ccccc1C(=O)OCCCCCC	inactive	–	–	–	inactive	inactive	inactive	inactive	–	inactive
CCCCNC(=O)n1c(NC(=O)OC)nc2ccccc21	inactive	inactive	–	–	inactive	inactive	inactive	inactive	–	inactive
